What was measured:
Assay in all cases: DAPPL (digital affinity profiling via proximity ligation, sequencing); 10 mM Tris-HCl pH 7.5, 50 mM NaCl, 1 mM DTT, 4% glycerol, room temperature, 30 min; GST-TFs on glutathione beads, 16-mer random dsDNA library, 0.1% formaldehyde crosslink after washing; high values mean tight binding
Conditions in all cases: protein: recombinant; tags: N-terminal GST; dsDNA, one strand shown
FLI1 = molecular target: T1, FLI1 (Homo sapiens, UniProt Q01543 1-452)
T1 sequence: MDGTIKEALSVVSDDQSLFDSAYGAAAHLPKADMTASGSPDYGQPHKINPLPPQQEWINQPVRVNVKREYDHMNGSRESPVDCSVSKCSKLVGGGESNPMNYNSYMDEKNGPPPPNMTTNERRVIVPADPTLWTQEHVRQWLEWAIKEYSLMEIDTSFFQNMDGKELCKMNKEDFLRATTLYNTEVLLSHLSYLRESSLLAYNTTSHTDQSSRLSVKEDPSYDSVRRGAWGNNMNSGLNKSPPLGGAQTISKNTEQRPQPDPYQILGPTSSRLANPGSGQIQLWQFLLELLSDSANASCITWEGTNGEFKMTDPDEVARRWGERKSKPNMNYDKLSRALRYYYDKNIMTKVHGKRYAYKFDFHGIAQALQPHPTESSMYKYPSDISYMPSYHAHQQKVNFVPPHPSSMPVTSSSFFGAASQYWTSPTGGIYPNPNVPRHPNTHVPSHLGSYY
Summary of the method: (§1)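 Pools were built from human transcription factors expressed in yeast as GST fusions, captured on glutathione beads and DNA-barcoded, along with a tag-only sample. Incubation with 200 nmole of a 16-mer random double-stranded DNA library lasted 30 min at room temperature in Tris/NaCl/DTT/glycerol buffer, and was followed by washing, 0.1% formaldehyde crosslinking, proximity ligation, PCR amplification and Illumina NextSeq500 sequencing. Binding signal is the quotient of each hexamer's read frequency for a factor and its frequency for the tag-only sample.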

GABPA = molecular target: T2, GABPA (Homo sapiens, UniProt Q06546 1-454)
T2 sequence: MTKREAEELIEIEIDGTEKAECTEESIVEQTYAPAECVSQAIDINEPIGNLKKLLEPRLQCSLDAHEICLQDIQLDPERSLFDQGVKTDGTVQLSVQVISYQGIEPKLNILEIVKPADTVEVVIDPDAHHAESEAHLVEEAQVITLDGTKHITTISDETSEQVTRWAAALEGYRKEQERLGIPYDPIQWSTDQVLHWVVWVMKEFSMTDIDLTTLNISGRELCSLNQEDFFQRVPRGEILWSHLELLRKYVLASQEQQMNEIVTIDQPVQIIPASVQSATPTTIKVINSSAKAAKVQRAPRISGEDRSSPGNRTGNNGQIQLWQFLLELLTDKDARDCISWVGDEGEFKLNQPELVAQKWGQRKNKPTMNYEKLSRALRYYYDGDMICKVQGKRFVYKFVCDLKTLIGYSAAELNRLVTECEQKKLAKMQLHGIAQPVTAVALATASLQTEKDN
Summary of the method: as §1

ERG = molecular target: T3, ERG (Homo sapiens, UniProt P11308 1-479)
T3 sequence: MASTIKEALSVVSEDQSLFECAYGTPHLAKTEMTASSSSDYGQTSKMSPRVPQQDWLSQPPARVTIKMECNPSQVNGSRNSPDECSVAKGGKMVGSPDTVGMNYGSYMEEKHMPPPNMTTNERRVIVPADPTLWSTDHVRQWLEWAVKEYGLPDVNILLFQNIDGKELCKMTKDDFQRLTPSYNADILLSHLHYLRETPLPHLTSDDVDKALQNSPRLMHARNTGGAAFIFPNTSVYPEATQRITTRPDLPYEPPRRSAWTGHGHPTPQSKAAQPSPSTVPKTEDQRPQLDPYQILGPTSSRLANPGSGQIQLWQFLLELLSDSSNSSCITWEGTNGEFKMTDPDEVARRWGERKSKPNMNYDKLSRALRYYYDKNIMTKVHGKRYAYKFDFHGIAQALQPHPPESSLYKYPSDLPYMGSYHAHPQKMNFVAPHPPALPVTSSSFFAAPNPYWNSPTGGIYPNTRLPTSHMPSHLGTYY
Summary of the method: as §1

EHF = molecular target: T4, EHF (Homo sapiens, UniProt Q9NZC4 1-300)
T4 sequence: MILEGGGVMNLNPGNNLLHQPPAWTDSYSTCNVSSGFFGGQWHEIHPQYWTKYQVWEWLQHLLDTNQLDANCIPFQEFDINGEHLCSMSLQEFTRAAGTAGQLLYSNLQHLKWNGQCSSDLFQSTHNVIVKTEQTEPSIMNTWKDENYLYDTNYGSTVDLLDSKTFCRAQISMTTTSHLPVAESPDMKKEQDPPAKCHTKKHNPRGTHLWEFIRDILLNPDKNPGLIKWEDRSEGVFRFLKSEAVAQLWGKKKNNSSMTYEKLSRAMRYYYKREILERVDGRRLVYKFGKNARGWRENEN
Summary of the method: as §1

SPIB = SPIB (Homo sapiens, UniProt Q01892 1-262)
Summary of the method: as §1

FEV = molecular target: T5, FEV (Homo sapiens, UniProt Q99581 1-238)
T5 sequence: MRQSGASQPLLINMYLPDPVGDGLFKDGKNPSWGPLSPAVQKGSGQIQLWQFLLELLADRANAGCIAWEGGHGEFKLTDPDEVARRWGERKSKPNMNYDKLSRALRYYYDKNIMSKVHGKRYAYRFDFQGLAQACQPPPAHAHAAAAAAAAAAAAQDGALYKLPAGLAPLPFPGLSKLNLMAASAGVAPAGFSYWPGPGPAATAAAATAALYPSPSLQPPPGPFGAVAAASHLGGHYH
Summary of the method: as §1

ETV5 = ETV5 (Homo sapiens, UniProt P41161 1-510)
Summary of the method: as §1

ELF3 = molecular target: T6, ELF3 (Homo sapiens, UniProt P78545 1-371)
T6 sequence: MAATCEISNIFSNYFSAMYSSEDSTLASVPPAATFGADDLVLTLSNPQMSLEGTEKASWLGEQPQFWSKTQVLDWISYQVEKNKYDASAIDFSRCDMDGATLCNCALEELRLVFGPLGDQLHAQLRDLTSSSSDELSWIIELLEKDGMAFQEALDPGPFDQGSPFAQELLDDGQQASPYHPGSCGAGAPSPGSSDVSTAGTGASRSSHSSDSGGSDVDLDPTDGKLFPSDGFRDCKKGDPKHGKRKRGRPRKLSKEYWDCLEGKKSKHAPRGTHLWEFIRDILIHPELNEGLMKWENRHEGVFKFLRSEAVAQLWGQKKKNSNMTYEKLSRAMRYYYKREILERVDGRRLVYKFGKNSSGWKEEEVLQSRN
Summary of the method: as §1

ETV1 = ETV1 (Homo sapiens, UniProt P50549 1-477)
Summary of the method: as §1

ETV3L = molecular target: T7, ETV3L (Homo sapiens, UniProt Q6ZN32 1-361)
T7 sequence: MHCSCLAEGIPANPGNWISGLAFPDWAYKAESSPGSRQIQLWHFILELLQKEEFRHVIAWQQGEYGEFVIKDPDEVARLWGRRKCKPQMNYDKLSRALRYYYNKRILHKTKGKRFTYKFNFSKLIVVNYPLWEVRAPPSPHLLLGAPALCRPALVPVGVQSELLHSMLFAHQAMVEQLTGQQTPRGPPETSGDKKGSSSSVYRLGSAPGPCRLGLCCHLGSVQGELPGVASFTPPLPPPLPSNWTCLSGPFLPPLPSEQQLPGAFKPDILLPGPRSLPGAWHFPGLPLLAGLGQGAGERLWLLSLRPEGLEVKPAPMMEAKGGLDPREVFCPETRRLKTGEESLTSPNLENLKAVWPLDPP
Summary of the method: as §1

ETV3 = molecular target: T8, ETV3 (Homo sapiens, UniProt P41162-2 1-143)
T8 sequence: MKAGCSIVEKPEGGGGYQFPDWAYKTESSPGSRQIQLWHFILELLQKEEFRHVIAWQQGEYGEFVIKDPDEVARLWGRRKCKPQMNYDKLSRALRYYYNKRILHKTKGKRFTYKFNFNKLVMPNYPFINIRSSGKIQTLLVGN
Summary of the method: as §1

ETV6 = ETV6 (Homo sapiens, UniProt P41212 1-452)
Summary of the method: as §1

ETS2 = molecular target: T9, ETS2 (Homo sapiens, UniProt P15036 1-469)
T9 sequence: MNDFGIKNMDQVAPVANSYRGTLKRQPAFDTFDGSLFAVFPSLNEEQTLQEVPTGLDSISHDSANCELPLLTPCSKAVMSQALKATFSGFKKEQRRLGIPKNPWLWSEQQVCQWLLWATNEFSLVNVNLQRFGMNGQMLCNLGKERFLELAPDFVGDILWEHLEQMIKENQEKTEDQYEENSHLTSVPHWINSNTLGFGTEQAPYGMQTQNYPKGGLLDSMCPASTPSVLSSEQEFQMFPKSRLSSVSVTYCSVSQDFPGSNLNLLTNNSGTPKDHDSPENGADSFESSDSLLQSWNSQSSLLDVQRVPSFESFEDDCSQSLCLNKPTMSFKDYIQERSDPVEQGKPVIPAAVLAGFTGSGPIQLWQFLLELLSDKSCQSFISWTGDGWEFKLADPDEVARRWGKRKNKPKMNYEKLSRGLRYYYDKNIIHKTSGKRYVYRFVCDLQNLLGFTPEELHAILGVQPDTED
Summary of the method: as §1

ETV7 = molecular target: T10, ETV7 (Homo sapiens, UniProt Q9Y603 1-341)
T10 sequence: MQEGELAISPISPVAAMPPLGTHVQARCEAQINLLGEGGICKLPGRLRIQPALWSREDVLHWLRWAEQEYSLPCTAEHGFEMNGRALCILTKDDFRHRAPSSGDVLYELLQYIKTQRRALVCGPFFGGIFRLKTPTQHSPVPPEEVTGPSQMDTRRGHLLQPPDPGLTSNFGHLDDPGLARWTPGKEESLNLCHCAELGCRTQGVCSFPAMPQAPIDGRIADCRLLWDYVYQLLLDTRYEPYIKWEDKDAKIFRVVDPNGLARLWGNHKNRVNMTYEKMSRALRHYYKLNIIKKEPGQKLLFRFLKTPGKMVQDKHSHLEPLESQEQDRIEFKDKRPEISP
Summary of the method: as §1

Chain of ETV6 (P41212 whole entry): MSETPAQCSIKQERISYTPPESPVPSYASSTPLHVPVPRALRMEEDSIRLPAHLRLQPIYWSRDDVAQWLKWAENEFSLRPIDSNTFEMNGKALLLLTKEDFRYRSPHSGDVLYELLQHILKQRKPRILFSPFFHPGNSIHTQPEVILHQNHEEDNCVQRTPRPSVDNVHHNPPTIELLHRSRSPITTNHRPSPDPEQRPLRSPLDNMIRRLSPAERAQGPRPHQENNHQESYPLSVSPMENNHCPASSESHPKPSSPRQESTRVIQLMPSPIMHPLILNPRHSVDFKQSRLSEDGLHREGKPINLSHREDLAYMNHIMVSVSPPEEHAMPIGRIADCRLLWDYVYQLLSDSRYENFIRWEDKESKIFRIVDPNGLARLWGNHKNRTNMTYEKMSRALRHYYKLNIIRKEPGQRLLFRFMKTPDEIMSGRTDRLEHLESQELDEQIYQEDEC
Chain of ETV1 (P50549 whole entry): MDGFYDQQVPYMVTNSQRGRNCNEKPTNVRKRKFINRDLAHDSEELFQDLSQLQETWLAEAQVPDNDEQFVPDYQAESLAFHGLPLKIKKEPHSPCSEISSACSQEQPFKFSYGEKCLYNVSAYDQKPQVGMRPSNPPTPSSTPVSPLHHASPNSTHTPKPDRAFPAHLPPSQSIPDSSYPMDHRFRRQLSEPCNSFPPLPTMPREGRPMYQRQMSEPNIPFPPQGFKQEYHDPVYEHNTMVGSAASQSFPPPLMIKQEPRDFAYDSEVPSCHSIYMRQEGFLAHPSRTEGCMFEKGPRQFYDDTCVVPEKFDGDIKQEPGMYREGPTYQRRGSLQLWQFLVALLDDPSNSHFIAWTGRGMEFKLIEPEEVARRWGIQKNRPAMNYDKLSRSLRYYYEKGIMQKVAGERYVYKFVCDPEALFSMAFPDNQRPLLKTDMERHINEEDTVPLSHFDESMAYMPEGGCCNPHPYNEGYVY
Chain of ETV5 (P41161 whole entry): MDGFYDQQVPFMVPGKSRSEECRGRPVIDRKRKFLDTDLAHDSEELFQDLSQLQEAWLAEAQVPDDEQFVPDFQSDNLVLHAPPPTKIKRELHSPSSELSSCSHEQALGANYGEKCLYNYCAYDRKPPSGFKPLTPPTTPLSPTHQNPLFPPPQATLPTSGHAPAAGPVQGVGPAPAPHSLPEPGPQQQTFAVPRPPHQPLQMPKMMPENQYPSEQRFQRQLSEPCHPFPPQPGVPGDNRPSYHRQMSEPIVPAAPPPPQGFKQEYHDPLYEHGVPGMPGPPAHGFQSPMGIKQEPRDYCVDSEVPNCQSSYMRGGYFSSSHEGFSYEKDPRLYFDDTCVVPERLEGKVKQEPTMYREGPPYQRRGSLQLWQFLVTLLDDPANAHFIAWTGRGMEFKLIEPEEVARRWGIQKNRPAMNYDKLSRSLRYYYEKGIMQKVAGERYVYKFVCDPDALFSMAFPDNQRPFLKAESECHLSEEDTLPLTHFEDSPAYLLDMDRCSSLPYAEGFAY
Chain of SPIB (Q01892 whole entry): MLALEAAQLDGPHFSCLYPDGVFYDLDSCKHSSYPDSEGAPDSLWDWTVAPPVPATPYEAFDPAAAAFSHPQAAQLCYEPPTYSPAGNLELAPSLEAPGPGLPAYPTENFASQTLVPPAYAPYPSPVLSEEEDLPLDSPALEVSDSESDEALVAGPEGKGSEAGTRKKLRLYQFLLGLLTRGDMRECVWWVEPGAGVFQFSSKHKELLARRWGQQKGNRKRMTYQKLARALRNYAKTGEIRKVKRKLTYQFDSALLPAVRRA

Sequence	binding signal (FLI1)	binding signal (GABPA)	binding signal (ERG)	binding signal (EHF)	binding signal (SPIB)	binding signal (FEV)	binding signal (ETV5)	binding signal (ELF3)	binding signal (ETV1)	binding signal (ETV3L)	binding signal (ETV3)	binding signal (ETV6)	binding signal (ETS2)	binding signal (ETV7)
GTCCGC	1.1 fold enrichment (6-mer frequency, TF over GST control)	1 fold enrichment (6-mer frequency, TF over GST control)	1.04 fold enrichment (6-mer frequency, TF over GST control)	1.05 fold enrichment (6-mer frequency, TF over GST control)	1.03 fold enrichment (6-mer frequency, TF over GST control)	1.04 fold enrichment (6-mer frequency, TF over GST control)	1.07 fold enrichment (6-mer frequency, TF over GST control)	1.01 fold enrichment (6-mer frequency, TF over GST control)	1.08 fold enrichment (6-mer frequency, TF over GST control)	1.02 fold enrichment (6-mer frequency, TF over GST control)	1.03 fold enrichment (6-mer frequency, TF over GST control)	1.03 fold enrichment (6-mer frequency, TF over GST control)	–	–
CCCGGT	1.01 fold enrichment (6-mer frequency, TF over GST control)	–	1.09 fold enrichment (6-mer frequency, TF over GST control)	1.14 fold enrichment (6-mer frequency, TF over GST control)	1.01 fold enrichment (6-mer frequency, TF over GST control)	1.04 fold enrichment (6-mer frequency, TF over GST control)	1.09 fold enrichment (6-mer frequency, TF over GST control)	1.06 fold enrichment (6-mer frequency, TF over GST control)	1.07 fold enrichment (6-mer frequency, TF over GST control)	1.01 fold enrichment (6-mer frequency, TF over GST control)	1.09 fold enrichment (6-mer frequency, TF over GST control)	1 fold enrichment (6-mer frequency, TF over GST control)	1.04 fold enrichment (6-mer frequency, TF over GST control)	1.01 fold enrichment (6-mer frequency, TF over GST control)
